Screening results deposited in PubChem by several laboratories.
Sampled rows, rich in hits. Any-hit rate of the full collection: about 2.9%.
GAA850 FXN act = increases GAA850 frataxin promoter reporter activity. HEK293 lucGAA850 FXN promoter luciferase reporter, 24 h; percent of 10 µM SAHA response. activation, % at 6 µM. 360,000 tested, 0.56% active;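 active means activation above the average of all compounds screened plus 3 SD, cutoff fixed separately per campaign, cut at about 7.5% in these data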;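 further: 0% = DMSO wells and 100% = 10 µM SAHA wells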
KLK7 zymogen act = activators of human kallikrein-7 zymogen | purified proKLK7, EDANS-DABCYL substrate fluorescence; 100% is mature enzyme control, 0% vehicle | activation, % at 7 µM | 370,000 tested, 0.9% active;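 active means activation above the mean of all tested compounds plus 3 SD, computed per campaign excluding outliers beyond control limits, cut at about 13% in these data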
SMARCA2 act = SMARCA2 function activation, primary screen; 370,000 tested, 1% active; activation, % at 9.1 µM; MG213 cells, MMTV-luciferase reporter, dexamethasone, overnight; in the data active means activation above about 7.8%;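 further: 0% = vehicle wells and 100% = reference activator wells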
FAS-TE inh = blocks the thioesterase domain of human fatty acid synthase | 360,000 tested, 0.67% active | P49327 | recombinant FAS-TE, OMFH fluorogenic substrate, fluorescence endpoint | inhibition, % at 15 µM;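 active means compounds whose normalised, plate-corrected inhibition of enzyme fluorescence in the single-dose primary screen is 50% or more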;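 further: 0% = DMSO with enzyme and 100% = substrate without enzyme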
GAA30 FXN cntr = GAA30 FXN promoter activation counter-screen; shares compounds with GAA850 FXN act; HEK293 lucGAA30 FXN promoter luciferase, 24 h; DMSO = 0%, 5 µM ipriflavone = 100%; activation, % at 6 µM; 1,900 tested, 66% active; AID 588350;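 active means mean activation above the mean of solvent-only control wells plus 3 SD, cut at about 22% in these data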;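 further: counterscreen of GAA850 promoter hits where activity marks nonselective or luminescence artifacts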
FXN GAA850 conf = GAA850 FXN promoter activation confirmation | shares compounds with GAA850 FXN act | HEK293 lucGAA850 FXN promoter luciferase reporter, 24 h; 100% = activation by SAHA | activation, % at 6 µM | 1,900 tested, 86% active;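 active means mean activation above a set limit taken from the primary screen, cut at about 8% in these data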;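 further: 0% = DMSO wells and 100% = 10 µM SAHA wells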
An asterisk follows results filed as active; nt = no result given.

SMILES	GAA850 FXN act	KLK7 zymogen act	SMARCA2 act	FAS-TE inh	GAA30 FXN cntr	FXN GAA850 conf
CCCCSc1nc2c([nH]1)c(=S)n(C)c(=O)n2C	19.2*	0.2	4.1	-4.5	13.7	15.1*
Cc1ccc(N2CC(C(=O)N3CCN(c4ccccc4)CC3)CC2=O)cc1 (stereo unspecified)	0.7	0.1	6.5	-9.6	nt	nt
Cc1ccnc(SCc2nc3ccccc3s2)n1	8.3*	0.3	5.2	-2.2	104.3*	31.3*
COc1ccc(C(CC(=O)c2ccc(C)cc2)C(C#N)C#N)cc1OC (stereo unspecified)	8.0*	0.0	-4.6	10.7	39.3*	37.8*
CCc1nc2ccc(C(=O)NCc3ccccc3OC)cn2c1N(C)C(=O)Cc1ccccc1	-1.2	0.4	0.6	-7.0	nt	nt
COc1ccc(CCNC(=O)CSc2nnnn2-c2ccccc2)cc1	-3.6	0.5	-1.6	6.5	nt	nt
O=c1[nH]c2ccccc2c2cn(-c3ccccc3)nc12	8.8*	0.9	5.6	-5.6	112.4*	45.6*
CCOC(=O)c1oc2c(c1C)/C(=N/O)CCC2	8.0*	-0.6	-2.0	-5.0	64.9*	22.8*
COc1cc2nc3n(c(=O)c2cc1OC)-c1cc2ccccc2cc1C(=O)NC3CC(C)C (stereo unspecified)	-3.8	1.1	1.9	27.9	nt	nt
O=C(O)Cn1c2ccccc2c2nc3ccccc3nc21	10.2*	nt	nt	-3.0	104.5*	33.0*
CCOc1ccccc1/C=C/C(=O)c1ccc(Cl)cc1	0.1	-5.1	0.9	17.1	nt	nt
CC(=O)NC1C(OC(=O)/C=C/c2ccccc2)OC(COC(C)=O)C(OC(C)=O)C1OC(C)=O (stereo unspecified)	0.9	0.4	0.9	-5.8	nt	nt
CNc1nc(Nc2ccc(Br)cc2)nc(N)c1[N+](=O)[O-]	9.1*	0.1	4.7	-4.1	91.1*	41.6*
Cc1cc(C(=O)COC(=O)c2ccc(NC(=O)CC#N)cc2)c(C)n1C1CC1	3.6	0.6	4.3	0.9	nt	nt
COc1cccc(C(=O)N(CN2CCCC2=O)c2cccc(Cl)c2)c1	1.7	-0.2	1.9	-6.8	nt	nt
COCCN(CCOC)C(=O)Nc1ccc(Cl)cc1	-2.3	0.4	-2.5	-1.8	nt	nt
CCCC(C)C(=O)Nc1cccc(NC(C)=O)c1 (stereo unspecified)	-1.4	-0.3	-4.2	-6.3	nt	nt
CS(=O)(=O)c1nc(-c2ccc(F)cc2)cc(C(F)(F)F)n1	39.3*	0.7	-10.7	24.2	23.5*	70.9*
CCN(CC)c1ccc(/C=C2/SC(=O)N(C(C)C)C2=O)o1	8.0*	0.7	6.8	-100.4	96.0*	31.8*
CCC(=O)Nc1cccc(NC(=S)NC(=O)c2ccc(C)cc2)c1	8.2*	0.1	-1.1	2.4	107.3*	33.8*
CCc1ccc(O)c(-c2cc(C(=O)Nc3cccnc3)[nH]n2)c1	7.8*	-0.1	4.0	-1.7	97.0*	30.5*
Cc1cccc(C)c1Nc1nnc(SCc2nc3ccccc3s2)s1	8.6*	0.5	3.8	6.2	120.8*	42.9*
CCc1ccc(C(=O)NC(CC(C)C)C(=O)O)cc1 (stereo unspecified)	20.4*	-0.2	0.0	-5.7	20.5	6.2
COc1cccc(C(=O)n2ccc3ccc(-c4ccc5ccn(Cc6ccccc6)c5c4)cc32)c1	nt	-6.8	-1.7	nt	nt	nt
CCOc1ccc(OCc2cccc(C(=O)N3CCCCCC3)c2)cc1	7.8*	0.2	4.9	12.4	104.9*	34.9*
CC(C)=CCC/C(C)=C/C=N/NC(=O)c1ccccc1[N+](=O)[O-]	8.6*	0.1	-1.9	7.3	16.5	5.0
CCN1CCc2c(sc(NC(=O)Cc3ccccc3)c2C(=O)OC)C1	0.5	-0.6	0.8	-3.1	nt	nt
CCOC(=O)c1ccc(NC(=O)c2nc(S(=O)(=O)Cc3ccccc3)ncc2Cl)cc1	15.7*	0.4	6.4	48.2	-39.8	-26.6
O=C(/C=C/c1ccccc1)/C=C/c1ccccc1	7.9*	-0.1	3.4	-0.1	31.5*	29.6*
Cc1ccccc1N1CC(C(=O)NC2CCCC2)CC1=O (stereo unspecified)	0.8	-1.2	-3.4	-7.8	nt	nt
